Test results as given in PubChem BioAssay (NCATS).
“And” between values parts separate entries of the source, which are not always exact repeats. Equal values may be shown once. Records with an inconclusive call do not appear. Where a structure was tested more than once in an assay, its records may differ in their call. The source made the active and inactive calls. Unless noted, calls come from the whole dose curve; as a rule, active = well fitted curve in either direction with a large enough effect (not every such curve was filed as active); inconclusive = small, poorly fitted or top-dose-only effect, or another doubt; inactive = flat fitted curve, though single readings scatter.

Tests used:
[1] = molecular target: Lysosomal acid glucosylceramidase (Homo sapiens) (UniProt P04062); assay: Glucocerebrosidase-p2 (AID 348; in the data active = potency below about 10 µM; note: potency is the fitted concentration of half-maximal effect); settings: purified GBA, blue fluorogenic substrate, 40 min
Procedure, shortened: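 Compounds titrated from 0.6 nM upwards against 0.2 nM enzyme in pH 5.9 citric acid/KH2PO4, taurocholate, tween-20; blue fluorogenic substrate 80 uM, 40 min room temperature, stopped and read Ex 365/Em 440 for AC50.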

[2] = molecular target: Cytochrome P450 1A2 (Homo sapiens) (UniProt P05177); assay: p450-cyp1a2 (AID 410; calls by dose curve; note: potency is the fitted concentration of half-maximal effect;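 for activity change, negative = inhibition: -100% = full effect of reference inhibitor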); settings: recombinant CYP1A2, luciferin-ME demethylation, luminescence; series mostly up to 57 µM
Procedure, shortened: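 Inhibition was calculated relative to 57 uM furafylline (full inhibition). The reaction used human CYP1A2 at 20nM with Luciferin-ME at its Km, 100uM, driven by an NADPH-regenerating system for 60 min at room temperature.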

[3] = molecular target: Glucocorticoid receptor (Homo sapiens) (UniProt P04150); assay: GR-GFP Redistribution (AID 450;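 active = compounds whose dose series gives a full or clear partial fitted curve of increased nuclear translocation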; note: potency is the fitted concentration of half-maximal effect); settings: U2OS GR-GFP nuclear translocation, laser cytometry, 2 h
[4] = molecular target: Glucocorticoid receptor (Homo sapiens) (UniProt P04150); assay: GR-EFC Redistribution (AID 451; calls by dose curve; note: potency is the fitted concentration of half-maximal effect); settings: CHO-K1 GR-EFC translocation, beta-gal luminescence, 2 h
Procedure, shortened: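 CHO-K1 cells expressing nuclear EA and GR-ED fragments of b-gal; compounds titrated up to 46 uM final, 2 h at 37 C. GR nuclear translocation read as complemented b-gal luminescence after 1 h RT detection.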

[5] = molecular target: Mitogen-activated protein kinase 10 (Mus musculus) (UniProt Q61831); assay: JNK3 AlphaScreen Assay (AID 530); settings: JNK3 lysate, c-Jun phosphorylation; series mostly up to 57.1 µM;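 note: kinase came from lysate of stimulated human HepG2 cells; signal reports phosphorylation of biotinylated GST-cJun 1-79 at Ser73 with 10 µM ATP; % is set by controls: 0 for no effect and ±100 for the full control effect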
Procedure, shortened: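 qHTS format: compounds tested as titrations against IL-1beta/TNF-alpha-activated HepG2 lysate JNK3 with biotin-GST-cJun substrate and 10 uM ATP at room temperature. Loss of anti-phospho-cJun AlphaScreen signal indicates inhibition.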

[6] = qHTS Assay for Lipid Storage Modulators (AID 1519; calls by dose curve); settings: Drosophila S3 cells, BODIPY lipid droplet/cell ratio, laser cytometry, cells loaded with oleic acid
Procedure, shortened: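 Cells seeded at 5,000 per well were treated with compounds over a concentration series and loaded with oleic acid (400 uM, as added). Lipid droplet fluorescence (488 nm excitation, 500-530 nm channel) was read by laser-scanning cytometry and normalized to 20 uM Triacsin C.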

[7] = AP1 Signaling Pathway (AID 357); settings: ME-180 AP-1-bla reporter, EGF-induced, beta-lactamase ratio, 5 h; note: % is set by controls: 0 for no effect and ±100 for the full control effect
Procedure, shortened: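 AP-1-bla ME-180 cells with beta-lactamase reporter under AP-1 response element, stimulated with EC50 EGF; compounds titrated, 5 hours at 37 degrees Celsius. CCF4 read at 460/530 nm ratio; positive and negative modulators judged by AC50.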

[8] = NFAT Signaling Pathway (AID 444); settings: Jurkat NFAT-bla M1, carbachol, beta-lactamase ratio, 5 h;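 note: carbachol stimulus at about its EC50 of 1 µM final; % is set by controls: 0 for no effect and ±100 for the full control effect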
Procedure, shortened: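 Jurkat cells with NFAT-driven β-lactamase reporter and co-expressed M1 receptor, stimulated with carbachol (final 1 uM, ~EC50), compound titration, 5 h at 37 °C. CCF4 loaded 1 h at RT; 460/530 nm ratio gave %activity and AC50.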

[9] = Stat Signaling Pathway (AID 446); settings: ME-180 (cervical carcinoma) SIE beta-lactamase reporter, IL-6 stimulated, 5 h;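 note: ME-180 cervical cancer cells given 40 pM IL-6 alongside compound; SIE-controlled beta-lactamase reporter measured as 460/530 nm FRET emission ratio; % is set by controls: 0 for no effect and ±100 for the full control effect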
Procedure, shortened: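 IL-6/STAT signaling read in ME-180 cells via an SIE beta-lactamase reporter. Stimulus was 40 pM IL-6 (its AC50) for 5 hrs, so both activation and inhibition register.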

[10] = molecular target: 3',5'-cyclic-AMP phosphodiesterase 4B (Homo sapiens) (UniProt Q07343); assay: qHTS Assay for Inhibitors of PDE-IV (AID 607; active = well fitted activation curve with a large enough effect in the main read-out, with a control signal flat, not every such curve was filed as active; note: % of control where 0% means no effect); settings: HEK293 ACTOne CNG channel cells, membrane potential fluorescence; series mostly up to 22.9 µM
Procedure, shortened: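 Live HEK293 cells with a modified cyclic nucleotide-gated (CNG) channel report intracellular cAMP via membrane-potential dye fluorescence (ex 535/em 590 nm). Endogenous PDE-IV was targeted. Compounds were tested at up to 22.9 uM final; RO 20-1724 100 uM served as control.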

[11] = molecular target: Pyruvate kinase (Leishmania mexicana) (UniProt Q27686); assay: qHTS Validation Assay for Inhibitors of Leishmania Mexicana Pyruvate Kinase (AID 945; active = well fitted curve in the direction sought with a large enough effect; an effect the other way counts as inactive or inconclusive;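 note: 0% = DMSO only neutral control wells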); settings: purified L. mexicana pyruvate kinase, enzyme activity, E451W mutant enzyme; series mostly up to 57.5 µM
Procedure, shortened: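 Eight-point qHTS titrations in triplicate, data normalized to DMSO neutral control. Reaction: 0.2 nM LmPYK E451W mutant, 0.5 mM PEP, 0.1 mM ADP, 7 mM MgCl2, pH 7.2, one hour at room temperature; luminescent ATP detection.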

[12] = molecular target: Pyruvate kinase PKM (Homo sapiens) (UniProt P14618); assay: qHTS Assay for Activators of Human Muscle Pyruvate Kinase (AID 954; active = well fitted curve in the direction sought with a large enough effect, not every such curve was filed as active;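 note: 0% = uninhibited enzyme and -100% = no enzyme or full thiadiazolimine inhibition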); settings: purified human muscle pyruvate kinase, luciferase-coupled luminescence, 1 h; series mostly up to 57.5 µM
Procedure, shortened: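 Enzyme was run at intermediate activity so both inhibitors and activators could be detected. ATP formed from ADP and PEP by 0.1 nM human PKM2 during a 1 h room-temperature incubation was quantified by coupled luciferase luminescence.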

[13] = molecular target: Alpha-galactosidase A (Homo sapiens) (UniProt P06280); assay: Counterscreen for Glucocerebrosidase Inhibitors: qHTS Assay for Human alpha-Galactosidase at pH 4.5 (AID 992; active = well fitted curve in the direction sought with a large enough effect; an effect the other way counts as inactive or inconclusive; note: 0% is about no effect); settings: purified enzyme, fluorogenic substrate; series mostly up to 76.9 µM
Procedure, shortened: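 Read-out is 4-methylumbelliferone fluorescence (365 nm excitation, 440 nm emission) after a pH 10 NaOH/glycine stop. Reactions held 2 nM enzyme and 80 uM substrate at pH 4.5 for 20 min at room temperature.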

[14] = molecular target: alpha-glucosidase (Oryza sativa, rice) (UniProt Q653V4); assay: Counterscreen for Glucocerebrosidase Inhibitors: qHTS Assay for Rice alpha-Glucosidase at pH 5.0 (AID 997; active = well fitted curve in the direction sought with a large enough effect; an effect the other way counts as inactive or inconclusive;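 note: 0% = full activity with enzyme and -100% = basal without enzyme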); settings: rice alpha-glucosidase enzyme activity; series mostly up to 76.9 µM
Procedure, shortened: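 Rice alpha-glucosidase (4 nM final) with 400 uM 4-methylumbelliferyl-alpha-D-glucopyranoside in citrate buffer pH 5.0, 20 min at room temperature, stopped at pH 10; fluorescence 365/440 nm, compounds 0.7 nM–77 uM, AC50 from Hill fits.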

[15] = molecular target: ATP-dependent 6-phosphofructokinase (Trypanosoma brucei brucei) (UniProt O15648); assay: qHTS Assay to Find Inhibitors of T. brucei phosphofructokinase: hit validation (AID 492961; active = well fitted curve in the direction sought with a large enough effect; an effect the other way counts as inactive or inconclusive); settings: T. brucei PFK, ADP-Glo luminescence; series mostly up to 24.3 µM
Procedure, shortened: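 Inhibition of parasite PFK is measured as reduced ADP formation, quantified via luciferase after ATP depletion. Assay used 0.1 mM ATP, 0.5 mM F6P, 1.25 nM enzyme, 45 min incubation.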

[16] = molecular target: Ubiquitin carboxyl-terminal hydrolase 1 (Homo sapiens) (UniProt O94782); assay: Inhibitors of USP1/UAF1: Pilot qHTS (AID 504865; active = well fitted curve in the direction sought with a large enough effect; an effect the other way counts as inactive or inconclusive;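 note: rhodamine fluorescence freed from ubiquitin-rhodamine substrate followed over time; top concentration of the series differs between compounds; % is set by controls: 0 for no effect and ±100 for the full control effect; nearly all actives have a fitted effect of over 35% in size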); settings: purified USP1/UAF1, Ub-rhodamine cleavage fluorescence; series mostly up to 54.9 µM
Procedure, shortened: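 USP1/UAF1 complex at 1 nM preincubated 15 min at room temperature with compound, then Ub-Rho substrate added at 150 nM final. Fluorescence (480/540 nm) read kinetically in 50 mM HEPES pH 7.8, 0.5 mM EDTA, 1 mM TCEP, 0.1 mg/ml BSA, 0.01% Tween-20.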

[17] = molecular target: Luciferin 4-monooxygenase (Photinus pyralis) (UniProt P08659); assay: Biochemical firefly luciferase enzyme assay for NPC (AID 624030; active = well fitted curve in the direction sought with a large enough effect; an effect the other way counts as inactive or inconclusive;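 note: purified P. pyralis luciferase at 10 nM with luciferin and ATP substrate; 0% = DMSO and -100% = full luciferase inhibition by PTC124 control; nearly all actives have a fitted effect of over 70% in size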); settings: purified P. pyralis luciferase, luminescence, 5 min; series mostly up to 58.6 µM
Procedure, shortened: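 Purified P. pyralis luciferase at 10 nM in 50 mM Tris Acetate (final), luminescence read within 5 minutes of enzyme addition to compounds. Activity normalised to PTC124 versus DMSO; concentration-response curves classed by r2, magnitude and activity.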

[18] = qHTS profiling for inhibitors of Plasmodium falciparum proliferation (AID 504749; active = well fitted curve in the direction sought with a large enough effect; an effect the other way counts as inactive or inconclusive;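 note: 0% = DMSO vehicle and full inhibition = artemisinin control; nearly all actives have a fitted effect of over 60% in size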); settings: P. falciparum in erythrocytes, SYBR Green DNA, 72 h, at 28.7 µM (top of the series)
Procedure, shortened: (§1)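 Readout was DNA-dye fluorescence from lysed cultures, ex 485/em 535 nm. Parasitized red cells had grown 72 h with compound; data scaled between 0.29 uM artemisinin and DMSO wells and corrected using vehicle-only plates.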

AS120 = assay: as above; settings: P. falciparum in erythrocytes, SYBR Green DNA, 72 h; series mostly up to 28.7 µM
Procedure, shortened: as §1

CP250 = assay: as above; settings: P. falciparum in erythrocytes, SYBR Green DNA, 72 h; series mostly up to 12.8 µM
Procedure, shortened: as §1

[19] = measured here: cell count channel max response
[20] = measured here: lipid channel max response

Chain of Pyruvate kinase PKM (Homo sapiens) (P14618 whole entry, looked up): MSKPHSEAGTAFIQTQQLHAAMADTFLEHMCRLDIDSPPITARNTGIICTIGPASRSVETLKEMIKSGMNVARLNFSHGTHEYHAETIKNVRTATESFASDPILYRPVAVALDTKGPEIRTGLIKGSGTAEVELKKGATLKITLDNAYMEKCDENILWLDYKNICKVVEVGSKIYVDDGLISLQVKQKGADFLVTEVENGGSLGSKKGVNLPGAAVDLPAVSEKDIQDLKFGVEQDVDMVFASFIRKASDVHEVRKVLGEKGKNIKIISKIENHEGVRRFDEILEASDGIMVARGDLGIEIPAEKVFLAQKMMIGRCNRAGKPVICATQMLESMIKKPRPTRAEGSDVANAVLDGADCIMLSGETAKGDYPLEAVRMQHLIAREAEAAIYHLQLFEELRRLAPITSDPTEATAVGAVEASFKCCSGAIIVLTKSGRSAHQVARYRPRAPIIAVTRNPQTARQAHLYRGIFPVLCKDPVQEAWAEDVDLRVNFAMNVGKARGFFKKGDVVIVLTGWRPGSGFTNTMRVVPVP
Chain of Cytochrome P450 1A2 (Homo sapiens) (P05177 whole entry, looked up): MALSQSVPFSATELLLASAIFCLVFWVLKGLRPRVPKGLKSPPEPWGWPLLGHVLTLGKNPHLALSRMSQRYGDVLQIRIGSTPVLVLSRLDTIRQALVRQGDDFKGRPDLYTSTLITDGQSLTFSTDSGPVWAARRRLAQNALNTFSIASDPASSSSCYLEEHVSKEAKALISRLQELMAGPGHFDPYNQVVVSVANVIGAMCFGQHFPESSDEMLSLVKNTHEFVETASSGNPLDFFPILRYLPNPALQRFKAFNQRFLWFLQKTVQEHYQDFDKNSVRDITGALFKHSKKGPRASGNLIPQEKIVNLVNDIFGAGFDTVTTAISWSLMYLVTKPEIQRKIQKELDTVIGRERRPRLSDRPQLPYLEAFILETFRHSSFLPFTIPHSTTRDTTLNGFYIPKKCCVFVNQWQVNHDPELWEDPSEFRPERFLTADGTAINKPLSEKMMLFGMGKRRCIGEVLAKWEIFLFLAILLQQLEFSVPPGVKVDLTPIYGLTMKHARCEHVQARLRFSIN
Chain of Ubiquitin carboxyl-terminal hydrolase 1 (Homo sapiens) (O94782 whole entry, looked up): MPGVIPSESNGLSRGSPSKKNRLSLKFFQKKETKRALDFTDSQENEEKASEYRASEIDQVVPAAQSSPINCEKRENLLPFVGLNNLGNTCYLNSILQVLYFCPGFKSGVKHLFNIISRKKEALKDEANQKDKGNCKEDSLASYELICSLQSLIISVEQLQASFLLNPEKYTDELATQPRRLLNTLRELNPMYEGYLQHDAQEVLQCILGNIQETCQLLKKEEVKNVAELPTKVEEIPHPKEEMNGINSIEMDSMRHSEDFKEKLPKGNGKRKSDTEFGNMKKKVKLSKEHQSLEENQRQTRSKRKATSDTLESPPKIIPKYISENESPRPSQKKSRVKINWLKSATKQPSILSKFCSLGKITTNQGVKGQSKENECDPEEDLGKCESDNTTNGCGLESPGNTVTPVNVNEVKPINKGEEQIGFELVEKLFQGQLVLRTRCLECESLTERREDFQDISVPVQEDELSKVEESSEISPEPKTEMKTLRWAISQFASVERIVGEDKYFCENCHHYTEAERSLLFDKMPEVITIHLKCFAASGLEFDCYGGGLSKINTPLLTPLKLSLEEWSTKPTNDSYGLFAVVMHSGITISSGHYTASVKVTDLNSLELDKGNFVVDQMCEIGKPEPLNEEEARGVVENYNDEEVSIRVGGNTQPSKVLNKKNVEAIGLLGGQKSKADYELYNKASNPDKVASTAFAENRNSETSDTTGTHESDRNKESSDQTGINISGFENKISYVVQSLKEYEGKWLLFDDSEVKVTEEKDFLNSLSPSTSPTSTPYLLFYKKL
Chain of Glucocorticoid receptor (Homo sapiens) (P04150 whole entry, looked up, the tested form may be a part): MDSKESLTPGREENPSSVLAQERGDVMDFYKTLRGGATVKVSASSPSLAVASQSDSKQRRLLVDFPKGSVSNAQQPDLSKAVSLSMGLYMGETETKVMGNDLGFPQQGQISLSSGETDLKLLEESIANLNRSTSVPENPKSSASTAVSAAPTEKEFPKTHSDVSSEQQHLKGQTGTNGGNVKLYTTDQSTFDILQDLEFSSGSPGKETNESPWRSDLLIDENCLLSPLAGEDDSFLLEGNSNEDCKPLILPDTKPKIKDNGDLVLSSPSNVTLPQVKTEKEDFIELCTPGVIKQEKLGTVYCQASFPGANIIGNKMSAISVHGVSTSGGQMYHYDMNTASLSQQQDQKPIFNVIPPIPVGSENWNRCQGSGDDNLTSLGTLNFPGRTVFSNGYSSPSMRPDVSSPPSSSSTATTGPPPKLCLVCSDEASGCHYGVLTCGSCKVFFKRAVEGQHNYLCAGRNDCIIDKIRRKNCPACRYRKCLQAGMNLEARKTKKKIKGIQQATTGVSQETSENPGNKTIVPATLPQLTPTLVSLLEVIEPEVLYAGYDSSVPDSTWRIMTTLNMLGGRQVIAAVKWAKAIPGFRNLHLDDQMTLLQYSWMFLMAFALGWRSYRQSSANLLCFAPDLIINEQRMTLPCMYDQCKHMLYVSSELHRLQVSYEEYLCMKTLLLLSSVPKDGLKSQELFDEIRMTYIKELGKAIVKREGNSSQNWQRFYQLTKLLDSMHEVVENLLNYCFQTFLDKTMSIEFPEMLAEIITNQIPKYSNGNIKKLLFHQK
Chain of 3',5'-cyclic-AMP phosphodiesterase 4B (Homo sapiens) (Q07343 whole entry, looked up): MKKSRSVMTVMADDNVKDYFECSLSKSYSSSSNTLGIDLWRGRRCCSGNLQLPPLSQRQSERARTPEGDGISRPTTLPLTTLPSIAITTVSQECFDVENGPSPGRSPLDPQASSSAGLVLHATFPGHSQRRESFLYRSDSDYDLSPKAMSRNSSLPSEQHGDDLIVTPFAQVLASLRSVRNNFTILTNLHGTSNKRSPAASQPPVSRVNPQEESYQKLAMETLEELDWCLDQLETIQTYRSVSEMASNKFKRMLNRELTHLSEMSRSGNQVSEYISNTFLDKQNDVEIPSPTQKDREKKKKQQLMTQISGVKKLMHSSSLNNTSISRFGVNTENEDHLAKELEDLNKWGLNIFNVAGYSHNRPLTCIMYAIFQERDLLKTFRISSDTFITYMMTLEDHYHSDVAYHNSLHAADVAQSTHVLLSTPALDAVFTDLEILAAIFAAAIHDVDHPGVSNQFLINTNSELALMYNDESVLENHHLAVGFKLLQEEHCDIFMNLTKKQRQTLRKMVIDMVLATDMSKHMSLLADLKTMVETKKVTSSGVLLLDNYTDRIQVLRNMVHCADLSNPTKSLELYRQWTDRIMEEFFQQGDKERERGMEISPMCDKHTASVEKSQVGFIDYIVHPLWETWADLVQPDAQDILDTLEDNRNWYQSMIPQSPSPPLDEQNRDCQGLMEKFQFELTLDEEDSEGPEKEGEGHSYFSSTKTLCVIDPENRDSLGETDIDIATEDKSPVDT
Chain of Alpha-galactosidase A (Homo sapiens) (P06280 whole entry, looked up): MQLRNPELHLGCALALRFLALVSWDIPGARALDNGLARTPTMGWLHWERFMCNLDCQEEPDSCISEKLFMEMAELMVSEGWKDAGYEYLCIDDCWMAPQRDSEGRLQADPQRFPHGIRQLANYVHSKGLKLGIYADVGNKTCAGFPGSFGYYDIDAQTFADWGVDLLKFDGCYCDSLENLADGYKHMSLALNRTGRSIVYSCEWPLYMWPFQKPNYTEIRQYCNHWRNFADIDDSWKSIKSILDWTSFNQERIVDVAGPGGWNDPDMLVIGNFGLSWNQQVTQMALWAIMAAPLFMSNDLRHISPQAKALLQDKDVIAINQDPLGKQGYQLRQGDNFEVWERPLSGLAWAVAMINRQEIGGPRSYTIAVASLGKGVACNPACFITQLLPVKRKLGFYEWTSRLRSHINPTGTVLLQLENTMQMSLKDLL
Chain of Pyruvate kinase (Leishmania mexicana) (Q27686 2-499 E452W): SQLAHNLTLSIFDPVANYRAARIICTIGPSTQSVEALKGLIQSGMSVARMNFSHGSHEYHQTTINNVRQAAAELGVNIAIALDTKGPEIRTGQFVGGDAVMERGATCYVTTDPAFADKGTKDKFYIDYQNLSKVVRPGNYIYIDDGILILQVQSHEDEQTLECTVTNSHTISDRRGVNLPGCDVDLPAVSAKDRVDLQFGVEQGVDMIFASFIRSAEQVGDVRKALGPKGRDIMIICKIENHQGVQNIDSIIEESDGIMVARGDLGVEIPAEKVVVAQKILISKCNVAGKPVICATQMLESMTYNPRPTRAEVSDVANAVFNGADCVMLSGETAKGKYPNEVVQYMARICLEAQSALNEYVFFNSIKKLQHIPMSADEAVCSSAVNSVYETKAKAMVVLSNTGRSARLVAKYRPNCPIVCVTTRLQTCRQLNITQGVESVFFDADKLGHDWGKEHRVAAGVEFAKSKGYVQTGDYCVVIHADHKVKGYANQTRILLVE
Chain of Luciferin 4-monooxygenase (Photinus pyralis) (P08659 whole entry, looked up): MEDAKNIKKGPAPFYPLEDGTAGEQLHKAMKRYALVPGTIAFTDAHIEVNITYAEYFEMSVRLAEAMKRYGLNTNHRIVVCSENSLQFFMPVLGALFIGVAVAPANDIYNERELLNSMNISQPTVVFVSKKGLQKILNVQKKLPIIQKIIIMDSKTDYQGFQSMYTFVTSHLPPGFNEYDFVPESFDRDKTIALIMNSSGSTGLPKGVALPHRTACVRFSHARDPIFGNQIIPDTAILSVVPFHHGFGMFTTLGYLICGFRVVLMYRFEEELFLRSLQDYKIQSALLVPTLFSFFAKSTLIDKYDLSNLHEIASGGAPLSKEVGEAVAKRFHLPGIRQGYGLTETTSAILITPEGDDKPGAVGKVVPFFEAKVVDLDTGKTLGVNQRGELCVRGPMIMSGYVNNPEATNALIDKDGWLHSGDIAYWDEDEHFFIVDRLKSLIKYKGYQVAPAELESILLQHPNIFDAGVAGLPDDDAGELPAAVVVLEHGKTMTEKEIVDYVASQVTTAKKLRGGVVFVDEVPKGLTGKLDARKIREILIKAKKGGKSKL

CN1CCN(c2ncc3nc(-c4ccccc4)c(=O)n(CCC#N)c3n2)CC1
Potency [1]: > 11.4 µM (inactive)
Potency [2]: 20 µM (active)
Potency [3]: > 9.22 µM (inactive)
Potency [4]: > 46 µM (inactive)
Potency [5]: inactive
activity change, negative = inhibition ([6]; at 57.5 µM (top of the series)): 6.29% (inactive)
max response [6, 19]: 19.8%
max response [6, 20]: 27.5%

CO[C@]1(NC(=O)CSCC#N)C(=O)N2C(C(=O)O)=C(CSc3nnnn3C)CS[C@H]21
activity change, negative = inhibition ([7]; at 17.2 µM (top of the series)): 6.3% (inactive)
activity change, negative = inhibition ([7]; at 38 µM (top of the series)): 6.07% (inactive)
Potency [2]: inactive
activity change, negative = inhibition ([8]; at 17.2 µM (top of the series)): -17.5% (inactive)
activity change, negative = inhibition ([8]; at 38 µM (top of the series)): -10.8% (inactive)
activity, negative = inhibition ([9]; at 17.2 µM (top of the series)): -13.5% (inactive)
activity, negative = inhibition ([9]; at 38 µM (top of the series)): 0.96% (inactive)
Potency [3]: > 46 µM (inactive) and > 20.6 µM (inactive)
Potency [4]: > 46 µM (inactive) and > 20.6 µM (inactive)
Potency [5]: inactive
Potency [10]: inactive
outcome [11]: inactive
outcome [12]: inactive
outcome [13]: inactive
outcome [14]: inactive
activity change, negative = inhibition ([6]; at 25.7 µM (top of the series)): -1.05% (inactive)
max response [6, 19]: -7.44%
max response [6, 20]: -5.83%
outcome [15]: inactive
Potency [16]: inactive
outcome [17]: inactive
activity, negative = inhibition ([18]; parasite line A): 11.9% (inactive)
activity, negative = inhibition ([18]; parasite line B): 2.32% (inactive)
Potency (AS120): inactive
Potency (CP250): inactive

C[C@@]12CCC(=O)C=C1CC[C@@H]1[C@@H]2[C@H](O)C[C@]2(C)[C@@H]1CC[C@]2(O)C(=O)CO
activity change, negative = inhibition ([7]; at 17.2 µM (top of the series)): 1.82% (inactive)
activity change, negative = inhibition ([7]; at 38 µM (top of the series)): 1.86% (inactive)
Potency [2]: inactive
activity change, negative = inhibition ([8]; at 17.2 µM (top of the series)): -9.51% (inactive)
activity change, negative = inhibition ([8]; at 38 µM (top of the series)): -0.823% (inactive)
activity, negative = inhibition ([9]; at 17.2 µM (top of the series)): -0.993% (inactive)
activity, negative = inhibition ([9]; at 38 µM (top of the series)): -22.1% (inactive)
Potency [5]: inactive
Potency [10]: inactive
activity change, negative = inhibition ([6]; at 25.7 µM (top of the series)): -5.23% (inactive)
max response [6, 19]: -11.2%
max response [6, 20]: -16.6%
Potency [16]: inactive

c1ccc([C@@H]2CN3CCSC3=N2)cc1
activity change, negative = inhibition ([7]; at 17.2 µM (top of the series)): 0.374% (inactive)
activity change, negative = inhibition ([7]; at 38 µM (top of the series)): 8.49% (inactive) and 7.24% (inactive)
Potency [2]: 31.6 µM (active) and inactive and 10 µM (active)
activity change, negative = inhibition ([8]; at 17.2 µM (top of the series)): -19.6% (inactive)
activity change, negative = inhibition ([8]; at 38 µM (top of the series)): -1.25% (inactive) and -14% (inactive)
activity, negative = inhibition ([9]; at 17.2 µM (top of the series)): -3.45% (inactive)
activity, negative = inhibition ([9]; at 38 µM (top of the series)): 11.8% (inactive)
Potency [3]: > 46 µM (inactive) and > 20.6 µM (inactive)
Potency [4]: > 46 µM (inactive) and > 20.6 µM (inactive)
Potency [5]: inactive
Potency [10]: inactive
outcome [11]: inactive
outcome [12]: inactive
outcome [13]: inactive
outcome [14]: inactive
activity change, negative = inhibition ([6]; at 25.7 µM (top of the series)): -1.37% (inactive)
max response [6, 19]: 3.69%
max response [6, 20]: -1.44%
Potency [16]: inactive

N[C@@H](CO)C(=O)NNCc1ccc(O)c(O)c1O
activity change, negative = inhibition ([7]; at 17.2 µM (top of the series)): 2.07% (inactive)
activity change, negative = inhibition ([7]; at 38 µM (top of the series)): 14.8% (inactive)
Potency [2]: inactive
activity change, negative = inhibition ([8]; at 17.2 µM (top of the series)): -8.03% (inactive)
activity change, negative = inhibition ([8]; at 38 µM (top of the series)): -7.62% (inactive)
activity, negative = inhibition ([9]; at 17.2 µM (top of the series)): -0.902% (inactive)
activity, negative = inhibition ([9]; at 38 µM (top of the series)): 4.31% (inactive)
Potency [10]: inactive
outcome [11]: inactive
outcome [12]: inactive
outcome [13]: inactive
outcome [14]: inactive
activity change, negative = inhibition ([6]; at 25.7 µM (top of the series)): -1.23% (inactive)
max response [6, 19]: -4.75%
max response [6, 20]: -6.43%
outcome [15]: inactive
Potency [16]: inactive
outcome [17]: inactive
activity, negative = inhibition ([18]; parasite line A): 21.9% (inactive)
activity, negative = inhibition ([18]; parasite line B): 19.7% (inactive)
Potency (AS120): inactive
Potency (CP250): inactive
